Data published in the supplement of paper PMC6555819.

Tests used:
Assay in all cases: PBM binding z-score (relative to random genomic background probes); higher = stronger binding; sequences stand for … in GC…GCGATTGACAGCGTAGAATGAAGG
[1] = test system: FXR:RXRa (NR concentration 270 nM, RXRa partner concentration 90 nM)
In short: (§1)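 The probes on custom Agilent 4×180K protein-binding microarrays were double-stranded, with 34-nt variable regions bearing direct-repeat seeds, single-nucleotide variants, half-site ablations and random human genomic background sequences. Incubation lasted 1 h with ligand-free nuclear receptor dimers in PBS pH 7.4, 2% milk, 0.02% Triton X-100, 1 mM DTT, 0.2 mg/mL BSA and 0.4 mg/ml salmon testes DNA. Antibodies against each partner (one per run) detected bound dimers, and fluorescence scans were regression-normalized. Binding z-scores take the random background probes as reference.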

[2] = test system: LXRa:RXRa (NR concentration 270 nM, RXRa partner concentration 90 nM)
In short: as §1

[3] = test system: LXRa homodimer (NR concentration 270 nM)
In short: as §1

[4] = test system: LXRb:RXRa (NR concentration 270 nM, RXRa partner concentration 90 nM)
In short: as §1

[5] = test system: LXRb homodimer (NR concentration 270 nM)
In short: as §1

[6] = test system: PPARa:RXRa (NR concentration 270 nM, RXRa partner concentration 90 nM)
In short: as §1

[7] = test system: PPARg:RXRa (NR concentration 180 nM, RXRa partner concentration 90 nM)
In short: as §1

[8] = test system: PPARg:RXRa 270nM:90nM, anti-RXR (NR concentration 270 nM, RXRa partner concentration 90 nM)
In short: as §1

[9] = test system: PPARg:RXRa 30nM:10nM, anti-RXR (NR concentration 30 nM, RXRa partner concentration 10 nM)
In short: as §1

[10] = test system: PPARg:RXRa 90nM:30nM, anti-RXR (NR concentration 90 nM, RXRa partner concentration 30 nM)
In short: as §1

[11] = test system: PPARg:RXRa DBDmut IVT, anti-RXR (DBD mutation: RXRa K156A/R161A, NR concentration 270 nM, RXRa partner concentration 90 nM)
In short: as §1

[12] = test system: PPARg:RXRa IVT, anti-PPARg (NR concentration 270 nM, RXRa partner concentration 90 nM)
In short: as §1

[13] = test system: PPARg DBDmut:RXRa IVT, anti-PPARg (DBD mutation: PPARg1 K132A/R137A, NR concentration 270 nM, RXRa partner concentration 90 nM)
In short: as §1

[14] = test system: PPARg DBDmut IVT, anti-PPARg (DBD mutation: PPARg1 K132A/R137A, NR concentration 270 nM)
In short: as §1

[15] = test system: PPARg homodimer (NR concentration 180 nM)
In short: as §1

[16] = test system: PXR:RXRa (NR concentration 270 nM, RXRa partner concentration 90 nM)
In short: as §1

[17] = test system: PXR homodimer (NR concentration 270 nM)
In short: as §1

[18] = test system: RARa:RXR (NR concentration 270 nM, RXRa partner concentration 90 nM)
In short: as §1

[19] = test system: RARa homodimer (NR concentration 270 nM)
In short: as §1

[20] = test system: RARb:RXRa (NR concentration 270 nM, RXRa partner concentration 90 nM)
In short: as §1

Sequence	PBM binding z-score [1]	PBM binding z-score [2]	PBM binding z-score [3]	PBM binding z-score [4]	PBM binding z-score [5]	PBM binding z-score [6]	PBM binding z-score [7]	PBM binding z-score [8]	PBM binding z-score [9]	PBM binding z-score [10]	PBM binding z-score [11]	PBM binding z-score [12]	PBM binding z-score [13]	PBM binding z-score [14]	PBM binding z-score [15]	PBM binding z-score [16]	PBM binding z-score [17]	PBM binding z-score [18]	PBM binding z-score [19]	PBM binding z-score [20]
CGTCAAAGTTCAAGGTAACATAACAGAAAGCAGC	6.08	5.39	2.7	3.37	1.22	4.67	4.56	5.16	2.16	3.9	0.0346	2.06	0.987	0.494	2.78	4.26	2.87	3.65	1.23	5.13
ATATGTAGGTTAGCTGGGGTCATTCGGACTAGGC	4.85	5.8	3.75	4.73	1.58	5.11	5.79	5.43	3	4.4	6.85	6.3	3.21	1.98	4.23	6.74	5.39	6.34	1.19	3.05
TCTAGGTGGTCAAAGGTCACACACTCGAAATGCG	6.45	5.79	3.73	5.64	1.02	6.57	10.3	8.72	8.95	10.2	3.06	5.9	1.01	1.59	4.5	6.19	1.82	7.34	2.69	5.22
TCGAGTAGGTTACCAATGGGGAATTCAGCTTTCT	0.0745	0.417	-0.56	0.355	-0.737	0.977	0.304	1.2	0.963	1.18	3.57	2.58	-0.097	-0.739	-0.227	-0.148	-1.08	0.0848	-1.2	0.621
TAGCCTAGGTCATTCAGGGGCCAGTACAGAAAGC	4.86	4.11	0.86	3.16	0.986	3.6	2.29	2.39	0.132	1.25	1.84	2.77	-0.186	0.258	1.6	2.52	-0.228	3.86	-0.153	3.9
TCGAGTAGGTTACCAATGGGGCTTTCAGCTTTCT	-0.0439	0.131	-1.06	0.62	-0.632	0.836	-0.121	0.803	1.11	0.796	3.39	2.45	-0.964	0.0286	-0.411	-0.0679	-0.767	-0.0921	-1.47	0.762
TAGCCTAGGTCCTTGGGCCAGTATAGTACGCATC	-1.55	-1.18	-1.24	-1.1	-1.16	-1.2	-0.0575	-0.847	-0.771	-0.944	-1	-0.913	-2.61	-1.34	-2.22	-1.19	-1.2	-1.44	-2.43	-0.495
